Screening results: PubChem BioAssay, several laboratories
697 NFkB inh – inhibitors of PMA/ionomycin-induced NF-kB reporter, 697 cells, primary screen, B-cell NF-kB inhibitor project, cell-based, luminescence, uHTS; 697 B-cell NF-kB luciferase reporter, 16 h; inhibition, % at 4 µM; actives 0.33% (n = 330,000); in the data active means inhibition above about 35%
CSC inhib – cancer stem cell viability inhibitors, primary screen, luminescence. inhibition, % at 7.5 µM. cancer stem cell-like cells viability. actives 1.1% (n = 300,000); in the data active means inhibition above about 75%; tested in HMLE shEcad cells
Gli-Sufu block – Gli-Sufu pathway antagonists, primary screen, luciferase luminescence, Sufu-KO-LIGHT cells, uHTS. Sufu-KO-LIGHT fibroblasts, Gli luciferase reporter luminescence. inhibition, % at 5 µM. AID 588413, 2011. actives 0.74% (n = 340,000);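 active means inhibition above about 55%, limit read from the data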;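 further: 0% = DMSO-treated cells and 100% = wells with medium but no cells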
Jurkat NFkB inh – inhibitors of induced NF-kB luciferase reporter, primary screen, TCR NF-kB activation inhibitor project, cell-based, luminescence, uHTS | inhibition, % at 4 µM | Jurkat, PMA/ionomycin-induced NF-kB luciferase reporter | actives 0.53% (n = 330,000); in the data active means inhibition above about 50%
Beta cell apopt – inhibitors of cytokine-induced beta cell apoptosis, primary screen, luminescence; INS-1E cytokine-induced death, ATP luminescence, 48 h; percent of positive-control rescue, neutral wells zero; protection from apoptosis, % (no concentration beside the values); actives 0.8% (n = 300,000); AID 435005, 2010;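 active means Every replicate reaches about 75%, or at least half do and their mean reaches it too, limit read from the data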;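 further: 0% = cytokine-treated negative control wells and 100% = positive control rescue; higher means more ATP so stronger rescue from cytokine killing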
Mdm2 MdmX PPI – inhibitors of human Mdm2-MdmX association, primary screen, cell-based, luminescence, split luciferase, SaOS-2, uHTS | Protein Mdm4 (Homo sapiens) + E3 ubiquitin-protein ligase Mdm2 (Homo sapiens), … | SaOS-2 split-luciferase Mdm2/MdmX complementation | inhibition, % at 8 µM | actives 3% (n = 330,000);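 active means inhibition of at least 50% at 8 µM in the primary screen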
Target sequence (O15151 whole entry, looked up): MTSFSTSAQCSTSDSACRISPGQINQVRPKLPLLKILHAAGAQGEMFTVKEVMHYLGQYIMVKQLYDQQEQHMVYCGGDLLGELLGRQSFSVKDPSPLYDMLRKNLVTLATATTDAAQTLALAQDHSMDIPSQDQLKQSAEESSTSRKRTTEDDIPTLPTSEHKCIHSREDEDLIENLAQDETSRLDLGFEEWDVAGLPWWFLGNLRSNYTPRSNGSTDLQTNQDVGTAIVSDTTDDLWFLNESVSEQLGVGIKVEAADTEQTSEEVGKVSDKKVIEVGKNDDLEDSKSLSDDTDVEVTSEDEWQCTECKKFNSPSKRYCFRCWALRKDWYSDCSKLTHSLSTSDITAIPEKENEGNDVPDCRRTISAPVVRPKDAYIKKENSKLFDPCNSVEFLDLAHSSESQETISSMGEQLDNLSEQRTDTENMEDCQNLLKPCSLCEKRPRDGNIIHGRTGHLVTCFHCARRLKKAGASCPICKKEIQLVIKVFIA
Target sequence (Q00987 whole entry, looked up): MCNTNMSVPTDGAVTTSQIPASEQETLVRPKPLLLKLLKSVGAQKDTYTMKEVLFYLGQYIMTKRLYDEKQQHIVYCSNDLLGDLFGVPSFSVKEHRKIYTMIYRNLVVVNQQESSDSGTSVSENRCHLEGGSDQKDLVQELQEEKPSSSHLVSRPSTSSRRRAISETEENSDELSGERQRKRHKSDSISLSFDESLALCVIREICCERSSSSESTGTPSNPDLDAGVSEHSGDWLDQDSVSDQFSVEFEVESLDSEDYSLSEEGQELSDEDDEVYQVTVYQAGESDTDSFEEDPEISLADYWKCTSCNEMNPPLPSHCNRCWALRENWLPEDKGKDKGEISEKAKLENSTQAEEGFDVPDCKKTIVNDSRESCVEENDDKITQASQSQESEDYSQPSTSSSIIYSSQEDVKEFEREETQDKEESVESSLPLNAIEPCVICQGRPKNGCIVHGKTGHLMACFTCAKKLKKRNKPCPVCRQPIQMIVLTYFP
697 NFkB conf – PMA/ionomycin-induced NF-kB reporter inhibitors, 697 retest, confirmation, B-cell NF-kB inhibitor project, cell-based, luminescence, single concentration | shares compounds with 697 NFkB inh | inhibition, % at 4 µM | 697 B-cell NF-kB luciferase, 16 h | actives 35% (n = 2,000); in the data active means inhibition mostly above about 28%, no sharp cut-off; inactive means mostly below about 22%
Mdm2 MdmX conf – Mdm2-MdmX complex disruptors, retested hits, confirmation, luminescence, single concentration; Mdm2-MdmX binding, luminescent assay; inhibition, % at 8 µM; shares compounds with Mdm2 MdmX PPI; actives 55% (n = 10,000); in the data active means inhibition above about 40%
FLuc counter – full-length luciferase signal inhibition, confirmation, counter-screen for Mdm2/MdmX interaction inhibitor project, cell-based, single concentration, SaOS-2; SaOS-2 full-length luciferase counterscreen, luminescence; inhibition, % at 8 µM; shares compounds with Mdm2 MdmX PPI; AID 504607, 2011; actives 77% (n = 6,200);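 active means mean inhibition at 8 µM reaching about 37%, which flags the compound as non-specific, limit read from the data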;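 further: p53-null SaOS-2 cells with luciferase driven by a doxycycline-inducible promoter; compound on cells about two nights before reading with doxycycline added after day one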
Active calls of the source: *; i = inactive; u = inconclusive; x = not tested or not shown. In the library only some 4.5% were active in any assay of this set; here they are far more common.

SMILES	697 NFkB inh	CSC inhib	Gli-Sufu block	Jurkat NFkB inh	Beta cell apopt	Mdm2 MdmX PPI	697 NFkB conf	Mdm2 MdmX conf	FLuc counter
COc1ccc(C(=O)N/N=C/c2cc3ccccc3[nH]c2=S)cc1	36*	3	5	16	5	2	2	x	x
Cc1cc2nc(-c3ccc(SCC(=O)N4CCc5ccccc54)nc3)[nH]c2cc1C	-313	52	-94	-126	15	98*	-200	42*	65*
COc1ccccc1CC(Cc1nc2ccccc2[nH]1)c1nc2ccccc2[nH]1 (stereo not drawn)	-9	x	22	-15	10	13	x	x	x
O=C(O)c1ccc(N2CCCS2(=O)=O)cc1	11	6	-19	-4	-4	24	x	x	x
CCc1nc(N=Nc2c(O)[nH]c3ccccc23)c2c3c(sc2n1)CCC3	37*	13	x	2	5	87*	7	13	x
O=C(NC1C2CCCC1CN(C1CC1)C2)c1ccc(Cl)cc1 (stereo not drawn)	-27	8	13	0	-6	-6	x	x	x
CC(C)C(=O)NC(c1cccc([N+](=O)[O-])c1)c1c(O)ccc2ccccc12 (stereo not drawn)	23	x	-1	-4	-4	5	x	x	x
COc1cc(/C=N/NC(=O)C2CC(=O)N(c3ccc(C)cc3)C2)cc(OC)c1OC (stereo not drawn)	35	-10	-5	12	-1	-3	21	x	x
C=CCOc1ccccc1CN(C(=O)CCl)c1ccc2c(c1)OCO2	42*	-8	14	-3	10	90*	32*	81*	21
Cc1nc(N=C(N)N)nc2ccccc12	-82	2	12	-9	x	39	x	x	x
Cn1c(=O)n(C)c2cc(/C=C3/NC(=O)N(Cc4ccccc4)C3=O)ccc21	47*	-11	23	11	-21	51*	27*	39	88*
O=C(/C=C/Sc1ccccc1)c1ccccc1	-295	49	-24	14	-1	52*	-268	-15	x
COc1ccc(-c2ccc(OC)c([C@H]3[C@@H]4C=CCC[C@@]4(C)C(=O)N3Cc3ccccc3)c2)cc1OC	-31	28	14	12	5	2	x	x	x
O=c1[nH]c(=O)n(Cc2ccccc2)c2c1C(C(F)(F)F)(C(F)(F)F)N=C(c1ccco1)N2	-3	4	16	0	18	-1	x	x	x
CCN(CC)c1ccc2cc(-c3nc4ccccc4[nH]3)c(=O)oc2c1	-303	57	-58	-149	u	67*	-375	47*	45*
O=C(NNC(=O)C12CC3CC(CC(O)(C3)C1)C2)c1ccccc1O	-3	2	-12	-7	x	7	x	x	x
COc1ccc(/C=C/c2ccccc2)cc1[C@H]1[C@H]2C=CC[C@@H](C)[C@@H]2C(=O)N1Cc1ccccc1	65*	16	13	20	16	50	32*	22	x
Cc1nc2c(ccc3nc(NC(=O)c4ccc5c(c4)OCCO5)sc32)s1	-255	x	-107	-116	x	9	-223	x	x
CCc1c(C(=O)NC2CCCc3ccccc32)[nH]c(C)c1C(C)=O (stereo not drawn)	-301	22	10	-27	1	85*	-16	65*	52*
